What all share (conditions): mRNA level, 48 h; actives raise or lower the signal
Read-out in test [1]: Alkaline Phosphatase, Placental (ALPP) gene, ALPP (gene 250)
In words: LTEA_HepaRG_ALPP: Life Technologies and Expression Analysis (LTEA) Assay for Alkaline Phosphatase, Placental (ALPP) gene using HepaRG (AID 2283468). A digest of the protocol:
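Using human liver HepaRG cells, chemicals are tested in duplicate over 48 h at half-log concentrations topping at 100 uM; phenobarbital 1 mM serves as induction control. ALPP mRNA change by qRT-PCR, bidirectional fit against vehicle.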

Read-out in test [2]: Bcl-2 (BAD) gene, BAD (gene 572)
In words: LTEA_HepaRG_BAD: Life Technologies and Expression Analysis (LTEA) Assay for Bcl-2 (BAD) gene using HepaRG (AID 2283469). A digest of the protocol:
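BAD transcript change, measured by qRT-PCR against three housekeeping genes and fitted in both directions relative to 0.5% DMSO, after 48 h chemical treatment of human HepaRG liver cells at concentrations up to 100 uM.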

Read-out in test [3]: Bcl-2 (BAX) gene, BAX (gene 581)
In words: LTEA_HepaRG_BAX: Life Technologies and Expression Analysis (LTEA) Assay for Bcl-2 (BAX) gene using HepaRG (AID 2283470). A digest of the protocol:
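Differentiated HepaRG cells exposed 48 h in serum-free induction medium, eight half-log concentrations from 100 uM, in duplicate, 0.5% DMSO vehicle. BAX mRNA by TaqMan qRT-PCR, normalised to ACTB, GAPDH and POLR2A.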

Read-out in test [4]: adenosine kinase (ADK) gene, ADK (gene 132)
The experiment in a line: LTEA_HepaRG_ADK: Life Technologies and Expression Analysis (LTEA) Assay for adenosine kinase (ADK) gene using HepaRG (AID 2283471). A digest of the protocol: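 Read-out is ADK transcript level measured by qRT-PCR and normalised to three housekeeping genes. Cells are human HepaRG, dosed for 48 h at up to 100 uM in 0.5% DMSO. Gain or loss of signal is fitted against DMSO controls.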

Read-out in test [5]: Alpha-fetoprotein (AFP) gene, AFP (gene 174)
In words: LTEA_HepaRG_AFP: Life Technologies and Expression Analysis (LTEA) Assay for Alpha-fetoprotein (AFP) gene using HepaRG (AID 2283472). In short, it runs like this:
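Differentiated human HepaRG cells exposed 48 h in serum-free induction medium, 8-point half-log series from 100 uM in 0.5% DMSO, duplicate. AFP mRNA by qRT-PCR, normalized to ACTB, GAPDH, POLR2A; bidirectional fit vs DMSO.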

Read-out in the next test: BCL2L11 (gene 10018)
The experiment in a line: LTEA_HepaRG_BCL2L11: Life Technologies and Expression Analysis (LTEA) Assay for Bcl-2 (BCL2L11) gene using HepaRG (AID 2283473). A digest of the protocol: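 Human hepatic HepaRG cultures are treated 48 h with test chemicals (maximum 100 uM, 0.5% DMSO vehicle). Expression of BCL2L11 is measured by qRT-PCR against ACTB, GAPDH and POLR2A, with activity in either direction scored relative to vehicle.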

Read-out in test [6]: Apolipoprotein A-V (APOA5) gene, APOA5 (gene 116519)
In words: LTEA_HepaRG_APOA5: Life Technologies and Expression Analysis (LTEA) Assay for Apolipoprotein A-V (APOA5) gene using HepaRG (AID 2283474). In short, it runs like this: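 Concentration-response of APOA5 expression in HepaRG: eight half-log doses to 100 uM, 48 h, qRT-PCR normalized to ACTB/GAPDH/POLR2A, bidirectional fitting with 0.5% DMSO as baseline.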

Read-out in test [7]: Apoptosis regulator Bcl-2 (Homo sapiens) (UniProt P10415)
In words: LTEA_HepaRG_BCL2: Life Technologies and Expression Analysis (LTEA) Assay for Bcl-2 gene using HepaRG (AID 2283475). A digest of the protocol: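 Differentiated human HepaRG cells in serum-free induction medium exposed 48 h, in duplicate, to 8-point half-log series from 100 uM in 0.5% DMSO. BCL2 mRNA by qRT-PCR (TaqMan/Fluidigm), normalized to ACTB, GAPDH, POLR2A; bidirectional fit against DMSO.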

Read-out in test [8]: Bcl-2 (BID) gene, BID (gene 637)
The experiment in a line: LTEA_HepaRG_BID: Life Technologies and Expression Analysis (LTEA) Assay for Bcl-2 (BID) gene using HepaRG (AID 2283476). A digest of the protocol:
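Gene expression by qRT-PCR in HepaRG cells after 48 h exposure, duplicate wells, eight half-log concentrations topping at 100 uM in 0.5% DMSO. Normalized to ACTB, GAPDH, POLR2A; bidirectional fitting relative to DMSO.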

Read-out in another test: Caspase-3 (Homo sapiens) (UniProt P42574)
The experiment in a line: LTEA_HepaRG_CASP3: Life Technologies and Expression Analysis (LTEA) Assay for cysteine-aspartic acid protease (CASP3) using HepaRG (AID 2283477). A digest of the protocol:
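Transcript-level assay: CASP3 mRNA in human HepaRG after 48 h treatment, eight half-log concentrations from 100 uM in 0.5% DMSO, quantified by qRT-PCR.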

Read-out in test [9]: Cytochrome P450 (CYP24A1), CYP24A1 (gene 1591)
The experiment in a line: LTEA_HepaRG_CYP24A1: Life Technologies and Expression Analysis (LTEA) Assay for Cytochrome P450 (CYP24A1) using HepaRG (AID 2283478). A digest of the protocol: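 Gene expression of CYP24A1 by TaqMan qRT-PCR in HepaRG after 48 h treatment, highest concentration 100 uM; activity fitted in both directions relative to DMSO vehicle.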

Read-out in test [10]: Cytochrome P450 (CYP1A2), CYP1A2 (gene 1544)
The experiment in a line: LTEA_HepaRG_CYP1A2: Life Technologies and Expression Analysis (LTEA) Assay for Cytochrome P450 (CYP1A2) using HepaRG (AID 2283479). A digest of the protocol:
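In duplicate wells, HepaRG cultures maintained in 0.5% DMSO were treated 48 h across an 8-point, half-log series topping at 100 uM; phenobarbital (1 mM) served as induction control. Expression was read by qRT-PCR.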

Read-out in test [11]: cysteine-aspartic acid protease (CASP8), CASP8 (gene 841)
The experiment in a line: LTEA_HepaRG_CASP8: Life Technologies and Expression Analysis (LTEA) Assay for cysteine-aspartic acid protease (CASP8) using HepaRG (AID 2283480). A digest of the protocol: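 HepaRG, 48 h exposure, duplicate wells; 8 conc, half-log from 100 uM, 0.5% DMSO. Serum-free induction medium. CASP8 mRNA by TaqMan qRT-PCR, norm. ACTB/GAPDH/POLR2A; gain/loss fitted vs DMSO.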

Read-out in test [12]: Cytochrome P450 (CYP2B6), CYP2B6 (gene 1555)
The experiment in a line: LTEA_HepaRG_CYP2B6: Life Technologies and Expression Analysis (LTEA) Assay for Cytochrome P450 (CYP2B6) using HepaRG (AID 2283481). A digest of the protocol: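 Human HepaRG, 48 h dosing, 0.5% DMSO vehicle, top dose 100 uM. CYP2B6 transcript by qRT-PCR, housekeeping-normalized, bidirectional curve fit.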

Read-out in test [13]: Cytochrome P450 2C19 (Homo sapiens) (UniProt P33261)
The experiment in a line: LTEA_HepaRG_CYP2C19: Life Technologies and Expression Analysis (LTEA) Assay for CYP2C19 using HepaRG (AID 2283482). In short, it runs like this: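 Endpoint: CYP2C19 mRNA change, bidirectional fit vs 0.5% DMSO. Cells: HepaRG, 48 h exposure, eight-point series topping at 100 uM. Quantitation: qRT-PCR normalized to ACTB, GAPDH, POLR2A.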

Read-out in another test: CYP2C8 (gene 1558)
The experiment in a line: LTEA_HepaRG_CYP2C8: Life Technologies and Expression Analysis (LTEA) Assay for CYP2C8 using HepaRG (AID 2283483). A digest of the protocol: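 CYP2C8 mRNA induction or loss, by qRT-PCR normalized to ACTB/GAPDH/POLR2A, is read in HepaRG cells after 48 h treatment. Concentrations run from 100 uM down in half-log dilutions, with 0.5% DMSO as vehicle and baseline.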

Read-out in a further test: CYP2C9 (gene 1559)
In words: LTEA_HepaRG_CYP2C9: Life Technologies and Expression Analysis (LTEA) Assay for CYP2C9 using HepaRG (AID 2283484). In short, it runs like this: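 Cells plated 48 h, switched to serum-free induction medium, then treated in duplicate for 48 h at eight concentrations (max 100 uM, 0.5% DMSO). RNA then analysed by qRT-PCR for CYP2C9; curves fitted in both directions relative to DMSO.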

Read-out in another test: CYP2E1 (gene 1571)
In words: LTEA_HepaRG_CYP2E1: Life Technologies and Expression Analysis (LTEA) Assay for CYP2E1 using HepaRG (AID 2283485). In short, it runs like this:
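HepaRG cells, plated 48 h, then exposed 48 h in serum-free induction medium to eight half-log concentrations from 100 uM in 0.5% DMSO, duplicate. CYP2E1 mRNA by qRT-PCR, normalized to ACTB/GAPDH/POLR2A; bidirectional fit versus DMSO.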

Read-out in test [14]: Cytochrome P450 3A4 (Homo sapiens) (UniProt P08684)
In words: LTEA_HepaRG_CYP3A4: Life Technologies and Expression Analysis (LTEA) Assay for CYP3A4 using HepaRG (AID 2283487). In short, it runs like this:
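HepaRG, 48 h exposure, 8-pt CRC from 100 uM (half-log), 0.5% DMSO, duplicates; serum-free induction medium. Readout: CYP3A4 mRNA, qRT-PCR, ACTB/GAPDH/POLR2A normalization. Bidirectional fit vs DMSO.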

Read-out in the next test: CYP4A11 (gene 1579)
The experiment in a line: LTEA_HepaRG_CYP4A11: Life Technologies and Expression Analysis (LTEA) Assay for CYP4A11 using HepaRG (AID 2283486). A digest of the protocol: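 Human hepatic HepaRG cultures receive duplicate 48 h exposures across a concentration-response series topping at 100 uM. Expression changes in CYP4A11 are measured by qRT-PCR relative to DMSO controls.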

Three compounds from PubChem BioAssay (EPA / NIEHS) can be followed below.

The source made the active and inactive calls. Rule for the calls: active = hit-call score of the fitted dose curve at least 0.9, where 1 is the maximum; inactive = score below 0.9.

By AC50 is commonly meant the concentration at which the activity in the assay is half-maximal.

Sequence of Apoptosis regulator Bcl-2 (Homo sapiens) (P10415 whole entry, looked up): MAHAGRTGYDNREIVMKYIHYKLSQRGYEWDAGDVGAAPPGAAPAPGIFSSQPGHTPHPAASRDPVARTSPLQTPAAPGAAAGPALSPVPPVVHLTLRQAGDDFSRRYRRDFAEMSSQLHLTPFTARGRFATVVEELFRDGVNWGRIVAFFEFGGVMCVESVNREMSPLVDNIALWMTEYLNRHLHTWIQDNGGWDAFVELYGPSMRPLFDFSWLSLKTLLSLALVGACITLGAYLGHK
Sequence of Cytochrome P450 2C19 (Homo sapiens) (P33261 whole entry, looked up): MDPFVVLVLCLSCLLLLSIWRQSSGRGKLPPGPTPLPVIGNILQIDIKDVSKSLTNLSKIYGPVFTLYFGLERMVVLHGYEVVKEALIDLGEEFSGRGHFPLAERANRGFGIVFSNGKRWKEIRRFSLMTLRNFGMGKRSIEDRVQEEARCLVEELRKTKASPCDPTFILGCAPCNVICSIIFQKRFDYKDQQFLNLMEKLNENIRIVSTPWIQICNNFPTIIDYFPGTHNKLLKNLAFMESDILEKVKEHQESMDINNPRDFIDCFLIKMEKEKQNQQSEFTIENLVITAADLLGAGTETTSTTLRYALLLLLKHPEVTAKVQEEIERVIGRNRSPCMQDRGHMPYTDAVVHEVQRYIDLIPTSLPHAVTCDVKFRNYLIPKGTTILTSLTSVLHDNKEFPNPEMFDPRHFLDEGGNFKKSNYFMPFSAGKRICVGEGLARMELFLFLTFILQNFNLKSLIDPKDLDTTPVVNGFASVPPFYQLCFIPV
Sequence of Caspase-3 (Homo sapiens) (P42574 whole entry, looked up): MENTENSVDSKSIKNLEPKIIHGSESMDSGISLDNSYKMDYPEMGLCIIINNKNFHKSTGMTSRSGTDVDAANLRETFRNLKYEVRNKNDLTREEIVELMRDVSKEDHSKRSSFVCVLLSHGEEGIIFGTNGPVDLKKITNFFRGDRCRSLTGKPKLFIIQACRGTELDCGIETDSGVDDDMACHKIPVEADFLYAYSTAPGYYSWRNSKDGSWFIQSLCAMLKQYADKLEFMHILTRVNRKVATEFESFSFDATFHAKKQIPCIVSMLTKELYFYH
Sequence of Cytochrome P450 3A4 (Homo sapiens) (P08684 whole entry, looked up): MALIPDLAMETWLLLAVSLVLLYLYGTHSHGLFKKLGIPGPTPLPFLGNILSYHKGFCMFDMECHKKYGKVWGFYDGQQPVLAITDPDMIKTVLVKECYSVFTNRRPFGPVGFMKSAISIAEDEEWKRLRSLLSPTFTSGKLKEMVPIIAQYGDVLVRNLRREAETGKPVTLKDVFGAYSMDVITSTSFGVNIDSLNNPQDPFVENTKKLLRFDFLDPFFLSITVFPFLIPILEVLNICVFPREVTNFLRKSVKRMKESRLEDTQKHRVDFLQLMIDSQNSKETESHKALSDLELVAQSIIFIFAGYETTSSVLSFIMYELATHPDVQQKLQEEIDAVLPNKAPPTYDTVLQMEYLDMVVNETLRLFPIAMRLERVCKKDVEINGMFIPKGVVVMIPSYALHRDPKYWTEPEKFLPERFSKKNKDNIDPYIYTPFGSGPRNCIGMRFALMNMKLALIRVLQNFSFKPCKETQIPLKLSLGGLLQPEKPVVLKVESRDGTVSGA

As to `CC(C)(c1ccccc1)c1ccc(O)cc1`, the compound was classed as inactive (in test [1]; in [2]; in [3]; in test [4]; in the test with BCL2L11 (gene 10018); in test [7]). For the same compound, the compound was classed as inactive (in [8]; with Caspase-3 (Homo sapiens); in test [9]; in test [11]; in [13]; in the test with CYP2C8 (gene 1558)). Moreover, the result (in the test with CYP2C9 (gene 1559); in the test with CYP2E1 (gene 1571); in test [14]) was inactive. Also, the AC50 is 77.8 µM (active) in [5], 78.3 µM (active) in test [6], 75.5 µM (active) in test [10] and 11.8 µM (active) in test [12].

As for `CC(C)C(=O)OCC(C)(C)C(OC(=O)C(C)C)C(C)C` (centres undefined), the outcome (in test [1]; in test [2]; in test [3]; in [4]; in test [5]; in the test with BCL2L11 (gene 10018)) was inactive. The result (in test [6]; in test [7]; in test [8]; with Caspase-3 (Homo sapiens); in [9]; in test [10]) was inactive. Moreover, the call (in test [11]; in test [12]; in test [13]; with CYP2C8 (gene 1558); with CYP2C9 (gene 1559); with CYP2E1 (gene 1571)) was inactive. The compound was classed as inactive (in the test with CYP4A11 (gene 1579); in test [14]).

As for `C[C@]12CCC(=O)C=C1CC[C@@H]1[C@@H]2CC[C@]2(C)C(=O)CC[C@@H]12`, the AC50 was 29.8 µM (active) in [1]; 50 µM (active) in test [5]; 50 µM (active) in test [6]; 50 µM (active) in test [8]; 50 µM (active) in [10]; 10.4 µM (active) in test [13]. The AC50 with CYP2E1 (gene 1571) was 1.16 µM (active); with CYP4A11 (gene 1579), 85.7 µM (active); in test [14] it was 30.8 µM (active). The compound was called inactive (in test [2]; in test [3]; in test [4]; in the test with BCL2L11 (gene 10018); in test [7]; with Caspase-3 (Homo sapiens)). Further, the result (in test [9]; in test [11]; in test [12]; in the test with CYP2C8 (gene 1558); with CYP2C9 (gene 1559)) was inactive.
